Results reported in PMC5913336, “True equilibrium measurement of transcription factor-DNA binding affinities using automated polarization microscopy”.

Target: T1, Zelda (Drosophila melanogaster, UniProt Q9VWC6 1319-1447)
T1 sequence: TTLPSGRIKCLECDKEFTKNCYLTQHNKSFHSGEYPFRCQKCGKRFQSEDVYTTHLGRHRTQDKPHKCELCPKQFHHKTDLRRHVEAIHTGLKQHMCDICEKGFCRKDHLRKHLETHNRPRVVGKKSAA
Test: FP; 33 mM phosphate pH 7.0, 90 mM NaCl, 0.01% Tween 20, 0.1 mM DTT, 0.5% agarose; room temperature
Conditions: tags: N-GST (pGEX-6P-1, kept); dsDNA, one strand shown

Question: Which binding signal does the source give for AATTTCCGGTACC here?
Answer: Its binding signal is 36.1 Kd / Kd of best base at the position.

Question: Which binding signal does the source give for AATTTTAGGTACC here?
Answer: The binding signal was 4.6 Kd / Kd of best base at the position.

Question: Which binding signal does the source give for AATTTCAGGTAAC here?
Answer: The binding signal was 1.38 Kd / Kd of best base at the position.

Question: AATATCAGGTACC was tested. Which binding signal did it give?
Answer: Its binding signal is 1.65 Kd / Kd of best base at the position.

Question: For AGTTTCAGGTACC, which binding signal is on record?
Answer: Its binding signal is 2.05 Kd / Kd of best base at the position.

Question: For GATTTCAGGTACC, which binding signal is on record?
Answer: Its binding signal is 2.27 Kd / Kd of best base at the position.

Question: With AACTTCAGGTACC as the sequence, how does the binding signal read?
Answer: Its binding signal is 1.86 Kd / Kd of best base at the position.

Question: How did the binding signal turn out when AAGTTCAGGTACC was run?
Answer: The binding signal was 1.72 Kd / Kd of best base at the position.

Question: For AATTTGAGGTACC, which binding signal is on record?
Answer: Its binding signal is 17.6 Kd / Kd of best base at the position.

Question: Which binding signal does the source give for AATTTCAGGTCCC here?
Answer: Its binding signal is 10.1 Kd / Kd of best base at the position.

Question: For AATTTCAGGCACC, which binding signal is on record?
Answer: The binding signal was 9.39 Kd / Kd of best base at the position.

Question: For AAATTCAGGTACC, which binding signal is on record?
Answer: Its binding signal is 1.56 Kd / Kd of best base at the position.

Question: How did the binding signal turn out when AATTTCATGTACC was run?
Answer: The binding signal was 12.8 Kd / Kd of best base at the position.

Question: For AATTTCAGATACC, which binding signal is on record?
Answer: The binding signal was 12.3 Kd / Kd of best base at the position.

Question: AATCTCAGGTACC was tested. Which binding signal did it give?
Answer: Its binding signal is 1.8 Kd / Kd of best base at the position.

Question: For AATTTCGGGTACC, which binding signal is on record?
Answer: Its binding signal is 7.8 Kd / Kd of best base at the position.

Question: Which binding signal does the source give for AATTTCACGTACC here?
Answer: The binding signal was 11.7 Kd / Kd of best base at the position.

Question: With AATTTCAGGTGCC as the sequence, how does the binding signal read?
Answer: Its binding signal is 9.55 Kd / Kd of best base at the position.

Question: How did the binding signal turn out when AATTTCAGGTACA was run?
Answer: Its binding signal is 2.29 Kd / Kd of best base at the position.

Question: For AATTTCAGGTTCC, which binding signal is on record?
Answer: The binding signal was 14.1 Kd / Kd of best base at the position.

Question: With ATTTTCAGGTACC as the sequence, how does the binding signal read?
Answer: The binding signal was 1.63 Kd / Kd of best base at the position.

Question: Which binding signal does the source give for AATTTCAGGAACC here?
Answer: Its binding signal is 19.3 Kd / Kd of best base at the position.

Question: How did the binding signal turn out when ACTTTCAGGTACC was run?
Answer: Its binding signal is 1.87 Kd / Kd of best base at the position.

Question: For AATTTCAGTTACC, which binding signal is on record?
Answer: The binding signal was 9.11 Kd / Kd of best base at the position.

Question: For AATTTCTGGTACC, which binding signal is on record?
Answer: The binding signal was 19.2 Kd / Kd of best base at the position.

Question: How did the binding signal turn out when AATTGCAGGTACC was run?
Answer: The binding signal was 1.37 Kd / Kd of best base at the position.

Question: How did the binding signal turn out when AATTTCAAGTACC was run?
Answer: The binding signal was 8.76 Kd / Kd of best base at the position.

Question: Which binding signal does the source give for AATTTAAGGTACC here?
Answer: The binding signal was 17.1 Kd / Kd of best base at the position.

Question: How did the binding signal turn out when AATTTCAGGTAGC was run?
Answer: The binding signal was 1.01 Kd / Kd of best base at the position.

Question: For AATTTCAGGTACT, which binding signal is on record?
Answer: The binding signal was 2.11 Kd / Kd of best base at the position.

Question: AATTCCAGGTACC was tested. Which binding signal did it give?
Answer: The binding signal was 1.28 Kd / Kd of best base at the position.

Question: With TATTTCAGGTACC as the sequence, how does the binding signal read?
Answer: The binding signal was 1.83 Kd / Kd of best base at the position.

Question: For AATTTCAGCTACC, which binding signal is on record?
Answer: Its binding signal is 15.7 Kd / Kd of best base at the position.

Question: How did the binding signal turn out when AATTACAGGTACC was run?
Answer: Its binding signal is 1.77 Kd / Kd of best base at the position.

Question: For AATTTCAGGTACC, which Kd is on record?
Answer: Its Kd is about 5.7 nM.

Question: For AATTTCAGGTATC, which binding signal is on record?
Answer: The binding signal was 2.16 Kd / Kd of best base at the position.

Question: AATGTCAGGTACC was tested. Which binding signal did it give?
Answer: Its binding signal is 1.84 Kd / Kd of best base at the position.

Question: AATTTCAGGGACC was tested. Which binding signal did it give?
Answer: Its binding signal is 12.3 Kd / Kd of best base at the position.

Question: How did the binding signal turn out when CATTTCAGGTACC was run?
Answer: Its binding signal is 1.46 Kd / Kd of best base at the position.

Question: For AATTTCAGGTACG, which binding signal is on record?
Answer: Its binding signal is 2.98 Kd / Kd of best base at the position.
